Compound activity deposited in PubChem by The Scripps Research Institute Molecular Screening Center.
Rows were chosen to be rich in hits. Some 3.5% of all compounds tested hit in one or more screens of this group.
MITF inh: human MITF inhibition, primary screen; O75030; AlphaScreen MITF homodimerization, bead proximity signal; inhibition, % at 2.6 µM; 0.91% of 650,000 active; AID 1259374; in the data active = inhibition above about 50%
FBW7 activator: human FBW7 E3 ligase activation, primary screen. AlphaScreen FBW7–phospho-cyclin E peptide binding, activator screen. normalized activity (activation), % at 26.1 µM. 0.13% of 650,000 active. Q969H0; in the data active = normalized activity above about 1.9%;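 also: purified mutant Fbw7 with reduced substrate affinity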
Target sequence (Q969H0 whole entry, looked up): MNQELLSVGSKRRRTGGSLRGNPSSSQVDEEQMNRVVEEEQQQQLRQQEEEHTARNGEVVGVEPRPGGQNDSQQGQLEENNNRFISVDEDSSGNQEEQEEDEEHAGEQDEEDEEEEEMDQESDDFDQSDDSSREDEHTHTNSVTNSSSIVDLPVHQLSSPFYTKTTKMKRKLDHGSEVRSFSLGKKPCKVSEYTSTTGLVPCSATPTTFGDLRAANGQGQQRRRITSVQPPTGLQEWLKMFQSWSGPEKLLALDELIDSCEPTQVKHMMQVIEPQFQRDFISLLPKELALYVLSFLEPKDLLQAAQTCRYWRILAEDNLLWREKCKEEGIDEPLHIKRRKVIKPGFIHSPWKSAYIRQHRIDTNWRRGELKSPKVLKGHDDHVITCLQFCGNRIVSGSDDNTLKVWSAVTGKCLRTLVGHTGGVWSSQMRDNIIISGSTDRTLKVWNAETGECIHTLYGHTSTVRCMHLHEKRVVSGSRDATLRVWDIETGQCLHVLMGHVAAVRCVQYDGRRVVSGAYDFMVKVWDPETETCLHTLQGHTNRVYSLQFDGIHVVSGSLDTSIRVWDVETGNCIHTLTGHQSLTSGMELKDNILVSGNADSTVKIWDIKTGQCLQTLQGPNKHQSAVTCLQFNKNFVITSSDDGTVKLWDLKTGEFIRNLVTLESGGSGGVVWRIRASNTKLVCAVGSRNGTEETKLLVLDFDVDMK
GPR151 ag: activators of human GPR151 | Q8TDV0 | PathHunter beta-arrestin GPR151 cells, luminescence | activation, % at 11.2 µM | 1% of 650,000 active | AID 1508602; in the data active = activation above about 4.9%
TEAD-YAP inh: TEAD-YAP interaction inhibition. HEK-TIYL cells, TEAD-Gal4/YAP UAS-luciferase luminescence. inhibition, % at 9.12 µM. 1.4% of 640,000 active. AID 1259422; in the data active = inhibition above about 32%
GPR151 confirm: human GPR151 activation, confirmation screen; shares compounds with GPR151 ag; GPR151 PathHunter beta-arrestin cells, luminescence, 90 min; % of EA-reagent control over plate median; activation, % at 11.2 µM; 6,700 tested, under 10 active;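 active = mean percent activation across replicates above the confirmation screen cutoff of 4.91%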
GPR119 counter: GPR119 activation, counter-screen for GPR151 activators; shares compounds with GPR151 ag; GPR119 PathHunter beta-arrestin cells, luminescence, 90 min; 0 = compound-well median, 100 = enzyme-acceptor control; 0.3% of 6,700 active; activation, % at 11.2 µM;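 active = mean percent activation in the counterscreen above 29.09%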;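 also: counterscreen on off-target GPR119 to flag nonselective hits from the GPR151 activator screen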
A number is an active result; i = inactive; nt = no result shown; ! = a repeat was not active.

SMILES | MITF inh | FBW7 activator | GPR151 ag | TEAD-YAP inh | GPR151 confirm | GPR119 counter
CCc1ccc(C2C(C(C)=O)=C(O)C(=O)N2CCNCCO)cc1 (stereo not given) | i | i | 5.4 | i | i | i
COc1cccc(CN2CCNC(=O)C2CC(=O)N(C)Cc2ccno2)c1 (stereo not given) | i | i | i | i | nt | nt
CC(C)c1nc(C(=O)N2CCCC(N3CCOCC3)C2)cs1 (stereo not given) | i | i | 6.7 | i | i | i
C=CCOC(=O)CCN1C(=O)c2ccccc2C1=O | i | i | 19.8 | i | i | i
O=C(NC1(C(F)(F)F)Oc2ccccc2O1)C(F)(F)F | i | i | 6.2 | i | i | i
CCC(C)C(=O)N1CCC(n2nccc2NC(=O)Nc2cccc(F)c2)CC1 (stereo not given) | i | i | 6.6 | i | i | i
Fc1ccc(-c2cc3nc4c(c(N5CCOCC5)n3n2)CCC4)cc1 | i | i | i | i | nt | nt
COC(=O)c1ccc2c(c1)C(C)(C)C1(C=Cc3cc([N+](=O)[O-])ccc3O1)N2C (stereo not given) | i | i | 5.3 | i | i | i
COC(=O)c1ccc(-c2csc(NC(=O)c3ccccc3NS(=O)(=O)c3ccc(C)cc3)n2)cc1 | i | i | i | i | nt | nt
CC(=O)c1ccc(N2CCN(C(=S)NCC3CCCO3)CC2)cc1 (stereo not given) | i | i | i | i | nt | nt
CC1CN(C(=O)c2c(NC(=O)c3cccs3)sc3c2CCC(C(C)(C)C)C3)CC(C)O1 (stereo not given) | i | i | i | i | nt | nt
CCOc1cccc(/C=N\NC(=O)c2ccc(Br)cc2)c1O | i | i | i | i | nt | nt
COc1ccc(Br)cc1C1=N/C(=C\c2cccc(OC)c2OC)C(=O)O1 | i | i | 6.8 | i | i | i
CCOC(=O)CSc1nc2c(cc1C#N)CCCCC2 | i | i | i | i | nt | nt
CSc1ncc(Cl)c(C(=O)Nc2ccc(C)c(C)c2)n1 | i | i | 9.9 | i | i | i
CCOC(=O)c1c(N)n(CCc2ccccc2OC)c2nc3ccccc3nc12 | i | i | i | i | nt | nt
CCOc1ccc(NC(=O)Nc2ccccc2C)cc1 | i | i | i | i | nt | nt
Cc1ccc(-c2ccc3c(c2)CC(CNC(=O)CCc2ccco2)O3)nc1 (stereo not given) | i | i | 6.4 | i | i | i
CCS(=O)(=O)c1ncc(Cl)c(C(=O)Nc2ccccc2F)n1 | i | i | i | i | nt | nt
COc1ccc(Oc2nc3c(C)cccn3c(=O)c2/C=C(\C#N)C(=O)N2CCOCC2)cc1 | i | i | i | i | nt | nt
CC1CCCCN1CCNC(=O)C1(S(=O)(=O)c2ccc(Cl)cc2)CC1 (stereo not given) | i | i | 6.7 | i | i | i
CCOC(=O)c1ccccc1NS(=O)(=O)c1ccccc1[N+](=O)[O-] | i | i | i | i | nt | nt
O=C1CCCN1CCCNc1cc(N2CCC(N3CCOCC3)CC2)ncn1 | i | i | 8.5 | i | i | i
COc1ccccc1/C=C(/C(=O)OCC(N)=O)c1ccccc1 | i | i | i | i | nt | nt
O=C(CCC1=NS(=O)(=O)c2ccccc2N1)Nc1ccccc1 | i | i | 6.2 | i | i | i
SMILES | MITF inh | FBW7 activator | GPR151 ag | TEAD-YAP inh | GPR151 confirm | GPR119 counter
CC(=O)N1N=C(c2ccccc2)CC1c1cn(-c2ccccc2)nc1-c1ccc(C)cc1 (stereo not given) | i | i | 6.0 | i | i | i
Cc1cc(NS(=O)(=O)c2ccc3c(c2)CCN3C(=O)C2CC2)ccc1Br | i | i | i | i | nt | nt
O=C(Cc1n[nH]c(=O)c2ccccc12)Nc1ccccn1 | i | i | 5.4 | i | i | i
C#C[C@]1(O)CC[C@H]2[C@@H]3CCc4cc(O)ccc4[C@H]3CC[C@@]21C | i | i | i | nt | nt | nt
O=C(CN1C(=O)c2ccccc2C1=O)Nn1c(-c2cccc(Cl)c2)nc2ccccc2c1=O | i | i | 6.7 | i | i | i
CCOc1ccccc1CN1CCN(Cc2ccc(O)c(OC)c2)CC1CCO (stereo not given) | i | i | i | i | nt | nt
COc1ccccc1CNC(=O)c1cnn2c(C)c(Cc3ccc(F)cc3)c(C)nc12 | i | i | i | i | nt | nt
Cc1c(C)n2c3c(=O)n(C)c(=O)n(C)c3nc2n1CC1CCCO1 (stereo not given) | i | i | i | i | nt | nt
c1ccc(Oc2cccc(CN3CCSCC3)c2)cc1 | i | i | i | i | nt | nt
O=C(O)c1ccc(-c2cnc3ccc(NCc4ccc5c(c4)OCO5)nn23)cc1 | i | i | i | i | nt | nt
O=C(C1CCCN(Cc2cccc(F)c2)C1)N1CCCCCC1 (stereo not given) | i | i | i | i | nt | nt
Cc1c(Cl)cccc1NC(=O)C(=O)NCCO | i | i | 5.2 | i | i | i
O=C1OC(c2ccc(Br)o2)=N/C1=C\c1cccc(Cl)c1 | i | i | i | i | nt | nt
COc1cc(NC(=O)c2cccc(-n3cc(NC(=O)N[C@@H](C)c4ccccc4)cn3)c2)ccc1N1CCOCC1 | i | i | 5.7 | i | i | i
CN(Cc1nc(-c2cccnc2)no1)S(=O)(=O)c1ccc2ccccc2c1 | i | i | 5.1 | i | i | i
CCOC(=O)C1=NN(C(=O)Cc2ccccc2)C(O)(C(C)(C)C)C1 (stereo not given) | i | i | i | i | nt | nt
O=C(O)CCC/C=C\C[C@@H]1[C@@H](/C=C/[C@@H](O)C2Cc3ccccc3C2)[C@@H](F)C[C@@H]1O | i | nt | 5.0 | nt | i | i
O=C(NC(=S)Nc1ccc(Cc2ccncc2)cc1)c1ccc(Cl)cc1Cl | i | i | i | i | nt | nt
CCC(=O)N1c2cc(C)c(C)cc2-c2c(ssc2=S)C1(C)C | i | i | i | i | nt | nt
C=CCSc1nnc2c(n1)OC(/C=C/c1ccc([N+](=O)[O-])o1)Nc1ccc(Br)cc1-2 (stereo not given) | i | i | 9.1 | i | i | i
Cc1ccc(C2=NS(=O)(=O)N(C)C(C(=O)Nc3ccc(F)cc3F)=C2)cc1 | i | i | 11 | i | i | i
CCN(CC)c1nc(C)c([N+](=O)[O-])c(C)c1C(N)=O | i | i | 6.5 | i | i | i
O=C(COc1ccc(F)cc1)Nc1cccc(C(=O)O)c1 | i | i | 6.5 | i | i | i
CCCNc1ccnc(Nc2ccc(-n3ccnc3)cc2)n1 | i | i | i | i | nt | nt
Cc1ccc(Cl)cc1N(CC(=O)NCC1CCCO1)S(C)(=O)=O (stereo not given) | i | i | i | i | nt | nt
SMILES | MITF inh | FBW7 activator | GPR151 ag | TEAD-YAP inh | GPR151 confirm | GPR119 counter
N#CCc1ccc(OC(=O)c2cccnc2C(F)(F)F)cc1 | i | i | i | i | nt | nt
CC(Sc1nncs1)C(=O)NC(C)c1ccccc1 (stereo not given) | i | i | 5.2 | i | i | i
COc1ccc(NC(=O)c2ccc(Br)cc2)c2cccnc12 | i | i | i | i | nt | nt
N/C(=N\OC(=O)c1ccccc1Br)c1ccc(Cl)cc1 | i | i | i | i | nt | nt
CCOCCn1cnc2sc(C(=O)N3CC(C)CC(C)C3)c(C)c2c1=O (stereo not given) | i | i | i | i | nt | nt
COc1ccc(C2C(C(N)=O)=C(C)Nc3ncnn32)cc1OC (stereo not given) | i | i | 5.1 | i | i | i
O=C(OCc1ccccc1)c1ccc(OC(=O)c2cc3ccccc3oc2=O)cc1 | i | i | 6.6 | i | i | i
O=C1CN(C(=O)COC(=O)c2ccc([N+](=O)[O-])o2)c2ccccc2N1 | i | i | i | i | nt | nt
